The source made the active and inactive calls. Cut-off read from the data, not from the text of the source, unless noted: active = inhibition above about 80%; inactive = the rest.
Legend:
[1] = growth inhibition, single agent or in combination, cell-based, chromothripsis tumors, cisplatin or BGB combos (AID 1671449); conditions: LFS_MB_P medulloblastoma cells;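 note: cells exposed for 96 hours; 0% = vehicle DMSO and 100% = killing by high DMSO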
[2] = growth inhibition, single agent and combos, cell-based, chromothripsis tumors, cisplatin or BGB combos (AID 1671450); conditions: HDN33 neuroblastoma cells, stronger effect = higher value;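 note: cells exposed to compound for four days; 0% = vehicle DMSO and 100% = cell killing by high DMSO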
[3] = growth inhibition, single agents and combos, ICB984, cell-based, cisplatin or BGB combos, synergistic combos for chromothripsis tumors (AID 1671451; call rule not given here;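 note: cells exposed for 96 hours before readout; 0% = vehicle DMSO and 100% = killing by high DMSO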); conditions: ICB984 medulloblastoma cells, drug combinations, stronger effect = higher value
[4] = growth inhibition, single agents and combos, LFS_MB_1R, cell-based, cisplatin or BGB combos, synergistic combos for chromothripsis tumors (AID 1671452); conditions: LFS_MB_1R medulloblastoma cells, stronger effect = higher value;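 note: cells exposed for 96 hours before readout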
[5] = growth inhibition, single agents and combos, HTB85, cell-based, BGB or cisplatin IC20 combos, synergistic combos for chromothripsis tumors (AID 1671453); conditions: HTB85 osteosarcoma cells, drug combinations, stronger effect = higher value;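 note: cells exposed for 96 hours before readout; 0% = vehicle DMSO and 100% = high DMSO killing control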
[6] = growth inhibition, single agents and combos, CRL2098, cell-based, BGB or cisplatin IC20 combos, synergistic combos for chromothripsis tumors (AID 1671454); conditions: CRL2098 osteosarcoma cells, drug combinations, stronger effect = higher value;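 note: cells exposed for 96 h before readout; 0% = vehicle DMSO and 100% = killing by high DMSO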
[7] = growth inhibition, single agents and combos, HD-MB03, cell-based, BGB or cisplatin IC20 combos, synergistic combos for chromothripsis tumors (AID 1671455; in the data active = inhibition above about 83%;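 note: 0% = vehicle DMSO and 100% = high DMSO as cytotoxic control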); conditions: HD-MB03 medulloblastoma cells, stronger effect = higher value
[8] = growth inhibition, single agents and combos, UWB1.289, cell-based, BGB or cisplatin combos, synergistic combos for chromothripsis tumors (AID 1671456); conditions: UWB1.289 ovarian carcinoma cells, stronger effect = higher value;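 note: cells exposed to compound for four days; 0% = vehicle DMSO and 100% = killing by high DMSO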
[9] = growth inhibition, single agents and combos, LFS_MB_2R, cell-based, cisplatin combos, synergistic combos for chromothripsis tumors (AID 1671457); conditions: LFS_MB_2R medulloblastoma cells, stronger effect = higher value;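 note: cells exposed to compound for four days before readout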
[10] = growth inhibition, MDA-MB-436, cell-based, BGB or cisplatin combos, synergistic combos for chromothripsis tumors (AID 1671458; call rule not given here;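 note: cells exposed for 96 hours; 0% = vehicle DMSO and 100% = killing by high DMSO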); conditions: MDA-MB-436 breast carcinoma growth inhibition, drug combinations, stronger effect = higher value
[11] = UWB1.289_BRCA1 ovarian cancer growth, cell-based, BGB or cisplatin combinations (AID 1671459); conditions: UWB1.289 BRCA1 ovarian carcinoma, drug combinations, stronger effect = higher value
[12] = drug combination toxicity in non-malignant astrocytes – cell-based, BGB or cisplatin IC20 combos, cytotoxicity control for chromothriptic childhood tumor combination screen (AID 1671460); conditions: Human astrocytes, viability inhibition, drug combinations, at 0.5 µM, stronger effect = higher value;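 note: cells exposed to compounds for 96 hours before viability readout; 0% = vehicle and 100% = killing control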
[13] = BT084 cell growth, single and combined drugs, ICGC_MB145, cisplatin and BGB IC40 combos (AID 1671461); conditions: BT084 medulloblastoma cells, drug combinations, stronger effect = higher value;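 note: cells exposed to drugs for 96 hours; 0% = vehicle DMSO and 100% = high DMSO full killing control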
[14] = RCMB18 cell growth, single agent and combined, cisplatin and BGB IC40 combos (AID 1671462); conditions: RCMB18 medulloblastoma cells, stronger effect = higher value;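 note: cells exposed to compound for four days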
[15] = CRL1545 cell growth, single agent and combined, cisplatin and BGB IC20 combos (AID 1671464); conditions: CRL1545 osteosarcoma cells, stronger effect = higher value;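 note: cells exposed to compound for 96 hours before readout; 0% = vehicle DMSO and 100% = high DMSO killing control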
[16] = at 0.5 µM, stronger effect = higher value
[17] = measured here: combination with BGB IC20, at 0.005 µM
[18] = measured here: combination with BGB IC40, at 0.005 µM
[19] = measured here: combination with BGB IC40, at 0.05 µM
[20] = measured here: combination with cisplatin, at 0.5 µM, stronger effect = higher value
[21] = measured here: combination with cisplatin, at 5 µM, stronger effect = higher value
[22] = measured here: with BGB IC20 combination, at 0.5 µM
[23] = measured here: with cisplatin IC20 combination, at 0.5 µM
[24] = measured here: 5 uM single agent, at 5 µM
[25] = measured here: combination with cisplatin, at 0.5 µM
[26] = measured here: combination with cisplatin, at 5 µM
[27] = measured here: with BGB IC20, at 0.5 µM
[28] = measured here: with BGB IC20, at 5 µM
[29] = measured here: with cisplatin IC20, at 0.5 µM
[30] = measured here: with cisplatin IC20, at 5 µM
[31] = measured here: combination with BGB at IC20, at 0.5 µM
[32] = measured here: combination with cisplatin at IC20, at 0.5 µM
[33] = measured here: combo with BGB at IC20, at 0.5 µM
[34] = measured here: combo with cisplatin at IC20, at 0.5 µM
[35] = measured here: inhibition with BGB combination, at 0.05 µM
[36] = measured here: inhibition with cisplatin combination, at 0.05 µM
[37] = measured here: BGB combination, at 0.5 µM
[38] = measured here: BGB combination, at 5 µM
[39] = measured here: cisplatin combination, at 0.5 µM
[40] = measured here: cisplatin combination, at 5 µM
[41] = BGB combination, concentration series, at 5 µM
[42] = cisplatin combination, concentration series, at 5 µM
[43] = measured here: combo with BGB IC20
[44] = measured here: combo with cisplatin IC20
[45] = cisplatin combination, at 0.5 µM
[46] = measured here: BGB IC40 combination 0.05 uM, at 0.05 µM
[47] = measured here: BGB IC40 combination, at 0.05 µM

SMILES: CN(C)C(=S)NN=C(c1ccccn1)c1ccccn1
- inhibition [1, 16]: 9.49% (inactive)
- inhibition [1, 17]: 65.9%
- inhibition [1, 18]: 60.3%
- inhibition [1, 19]: 73.6%
- inhibition [1, 20]: 14.7%
- inhibition [1, 21]: 65.2%
- inhibition ([2]; BGB combo, at 5 µM): 93.5%
- inhibition ([2]; at 0.5 µM): 96.3% (active)
- inhibition ([2]; cisplatin combo, at 5 µM): 96.8%
- inhibition [2, 22]: 96.5%
- inhibition [2, 23]: 96.3%
- inhibition ([2]; single agent, at 5 µM): 95.4%
- inhibition ([3]; BGB IC20 combo, at 0.005 µM): 49.9%
- inhibition ([3]; BGB IC40 combo, at 0.005 µM): 48.2%
- inhibition ([3]; BGB IC40 combo, at 0.05 µM): 88.6%
- inhibition ([3]; at 0.5 µM): -3.29% (inactive)
- inhibition ([3]; cisplatin combo, at 0.05 µM): 88.1%
- inhibition ([3]; cisplatin combo, at 0.5 µM): -11.8%
- inhibition ([3]; cisplatin combo, at 5 µM): 27.2%
- inhibition [3, 24]: 32%
- inhibition ([4]; at 0.5 µM): 82.5% (active)
- inhibition [4, 19]: 62.2%
- inhibition [4, 25]: 96.8%
- inhibition [4, 26]: 91.5%
- inhibition ([5]; at 0.5 µM): 89.9% (active)
- inhibition [5, 27]: 85.2%
- inhibition [5, 28]: 92.5%
- inhibition [5, 29]: 91%
- inhibition [5, 30]: 88.7%
- inhibition ([5]; single agent, at 5 µM): 90.5%
- inhibition ([6]; at 0.5 µM): 98% (active)
- inhibition [6, 31]: 97.8%
- inhibition [6, 32]: 98.6%
- inhibition ([7]; at 0.5 µM): 86.8% (active)
- inhibition [7, 33]: 70.3%
- inhibition [7, 34]: 93.8%
- inhibition ([8]; at 0.5 µM): 88% (active)
- inhibition [8, 35]: 90.6%
- inhibition [8, 36]: 92.1%
- inhibition ([9]; at 0.5 µM): 61.3% (inactive)
- inhibition [9, 25]: 70.1%
- inhibition [9, 26]: 64.5%
- inhibition ([10]; at 0.5 µM): 81.2% (active)
- inhibition [10, 37]: 73.4%
- inhibition [10, 38]: 86%
- inhibition [10, 39]: 85.1%
- inhibition [10, 40]: 93.7%
- inhibition [11, 41]: 121%
- inhibition ([11]; at 0.5 µM): 87% (active)
- inhibition [11, 42]: 127%
- inhibition [12]: 77.8% (inactive)
- inhibition [12, 43]: 77.7%
- inhibition [12, 44]: 72.8%
- inhibition ([13]; at 0.5 µM): 72.7% (inactive)
- inhibition [13, 45]: 77.7%
- inhibition ([13]; cisplatin combination, at 5 µM): 74%
- inhibition [13, 46]: 80.3%
- inhibition ([13]; single agent, at 5 µM): 83.9%
- inhibition ([14]; at 0.5 µM): 82.2% (active)
- inhibition ([14]; cisplatin combo, at 5 µM): 90.5%
- inhibition [14, 47]: 80.1%
- inhibition [14, 25]: 86%
- inhibition ([14]; single agent, at 5 µM): 94.3%
- inhibition ([15]; at 0.5 µM): 96.9% (active)
- inhibition [15, 22]: 97.1%
- inhibition [15, 23]: 96.8%
- inhibition ([15]; single agent, at 0.05 µM): 88.4%
- inhibition ([15]; single agent, at 5 µM): 89.2%

SMILES: O=C(CCCCCCC(=O)NO)NO
- inhibition [1, 16]: -16.3% (inactive)
- inhibition [1, 17]: 3.43%
- inhibition [1, 18]: -7.94%
- inhibition [1, 19]: -3.7%
- inhibition [1, 20]: -17.1%
- inhibition [1, 21]: 37.5%
- inhibition ([2]; BGB combo, at 5 µM): 16.4%
- inhibition ([2]; at 0.5 µM): -16.1% (inactive)
- inhibition ([2]; cisplatin combo, at 5 µM): -6.26%
- inhibition [2, 22]: -13.7%
- inhibition [2, 23]: -21.3%
- inhibition ([2]; single agent, at 5 µM): -0.771%
- inhibition ([3]; BGB IC20 combo, at 0.005 µM): -20.4%
- inhibition ([3]; BGB IC40 combo, at 0.005 µM): -41.1%
- inhibition ([3]; BGB IC40 combo, at 0.05 µM): -25.8%
- inhibition ([3]; at 0.5 µM): -27% (inactive)
- inhibition ([3]; cisplatin combo, at 0.05 µM): -30.8%
- inhibition ([3]; cisplatin combo, at 0.5 µM): -31.2%
- inhibition ([3]; cisplatin combo, at 5 µM): -49.1%
- inhibition [3, 24]: -5.09%
- inhibition ([4]; at 0.5 µM): -25% (inactive)
- inhibition [4, 19]: -41%
- inhibition [4, 25]: -39.7%
- inhibition [4, 26]: -49.3%
- inhibition ([5]; at 0.5 µM): -16.4% (inactive)
- inhibition [5, 27]: -21.4%
- inhibition [5, 28]: 7.58%
- inhibition [5, 29]: -13.1%
- inhibition [5, 30]: -1.96%
- inhibition ([5]; single agent, at 5 µM): 8.05%
- inhibition ([6]; at 0.5 µM): -49.2% (inactive)
- inhibition [6, 31]: -52%
- inhibition [6, 32]: -0.415%
- inhibition ([7]; at 0.5 µM): -7.45% (inactive)
- inhibition [7, 33]: -12.8%
- inhibition [7, 34]: -0.883%
- inhibition ([8]; at 0.5 µM): -11.1% (inactive)
- inhibition [8, 35]: 12.4%
- inhibition [8, 36]: -20.9%
- inhibition ([9]; at 0.5 µM): 7.53% (inactive)
- inhibition [9, 25]: -13.9%
- inhibition [9, 26]: 4.86%
- inhibition ([10]; at 0.5 µM): -5.23% (inactive)
- inhibition [10, 37]: 0.608%
- inhibition [10, 38]: 5.89%
- inhibition [10, 39]: -7.76%
- inhibition [10, 40]: 14.4%
- inhibition [11, 41]: 21.1%
- inhibition ([11]; at 0.5 µM): -7.22% (inactive)
- inhibition [11, 42]: 38.6%
- inhibition [12]: -7.15% (inactive)
- inhibition [12, 43]: -3.26%
- inhibition [12, 44]: -13%
- inhibition ([13]; at 0.5 µM): -7.26% (inactive)
- inhibition [13, 45]: -13%
- inhibition ([13]; cisplatin combination, at 5 µM): 18.3%
- inhibition [13, 46]: -15.2%
- inhibition ([13]; single agent, at 5 µM): 28.5%
- inhibition ([14]; at 0.5 µM): -4.15% (inactive)
- inhibition ([14]; cisplatin combo, at 5 µM): 6.83%
- inhibition [14, 47]: -1.04%
- inhibition [14, 25]: -1.18%
- inhibition ([14]; single agent, at 5 µM): -14.5%
- inhibition ([15]; at 0.5 µM): -30.5% (inactive)
- inhibition [15, 22]: -55.7%
- inhibition [15, 23]: -17.9%
- inhibition ([15]; single agent, at 0.05 µM): -50.7%
- inhibition ([15]; single agent, at 5 µM): -1.16%

Reference: PubChem BioAssay
